13 compounds from PubChem BioAssay can be followed below.

Activity calls are given as the source filed them.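 The calls were made as follows, unless noted: active = compounds that lower viability of the colon cancer cells in the luminescence readout, with no numeric limit stated; inactive = the rest.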

Test [1] is described as follows: Wnt pathway potentiators raising nuclear beta-catenin – imaging, WNT3A-conditioned medium, mouse C2C12, NPC library, primary screen (AID 1117326; in the data active = nuclear beta-catenin stimulation mostly above about 4.2%, no sharp cut-off; inactive = mostly below about 10%; also: reference of the scale not given here). The note with it: stronger effect = higher value.
Test [2] can be described thus: stimulators of insulin release from INS-1E, primary screen, cell-based, 5 mM glucose, NPC library (AID 1117329;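 active = compound raises insulin release from rat beta cells at 5 mM glucose, no numeric limit stated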; also: reference of the scale not given here). The note with it: rat INS-1E insulin secretion, at 10 µM, stronger effect = higher value.
Test [3] is described as follows: growth inhibition of GSK3B-pretreated HCT116 cells – cell-based, CellTiter-Glo, 0.2 to 20 µM (AID 1117336;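 active = compounds lowering colon cancer cell viability after pretreatment blocking the GSK3B kinase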). The note with it: HCT116 viability after GSK3B inhibitor, at 20 µM, stronger effect = higher value. For orientation: Cellular ATP, detected with luciferase, serves as a proxy for viable cell number.
Test [4] in a line: inhibition of endothelial tube formation, primary screen, imaging, VEGF stimulated, CD31 staining, tube area, NPC library (AID 1117340;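 active = compound that reduces growth-factor-driven endothelial tube area in a mixed cell culture, no cutoff stated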). The note with it: VEGF-stimulated ADSC/ECFC co-culture, at 10 µM, stronger effect = higher value.
Test [5] in a line: GLP1 release stimulators, primary, NCI-H716, NPC library (AID 1117341;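 active = compound raises GLP1 secretion from the human gut endocrine cells, with no numeric limit stated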; also: reference of the scale not given here). The conditions noted are these: NCI-H716 cells, at 10 µM, stronger effect = higher value.
The nature of test [6]: HCT116 colon cancer cell growth inhibition, primary screen, CellTiter-Glo luminescence, NPC library (AID 1117342;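 active = compounds that lower survival of HCT116 colon cancer cells in the luminescence readout, no numeric limit stated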). The note with it: at 20 µM (top of the series).
Test [7] is described as follows: reduced SW480 viability measured with CellTiter-Glo, NPC library, primary (AID 1117343). The conditions noted are these: CellTiter-Glo luminescence; at 20 µM (top of the series).
Test [8] can be described thus: NPC library primary testing for decreased DLD-1 cell viability via CellTiter-Glo (AID 1117346;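 active = compounds that lower survival of DLD-1 colon cancer cells in the luminescence readout, no cutoff given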). The note with it: DLD-1 viability, CellTiter-Glo luminescence; at 20 µM (top of the series).

With `Cc1cc(N)c2cc(NC(=O)Nc3ccc4nc(C)cc(N)c4c3)ccc2n1`, the nuclear beta-catenin stimulation in test [1] (at 10 µM) is 2.4% (inactive); in test [1] (stimulation, at 2 µM), -2.2%. Moreover, the insulin secretion stimulation in test [2] was 8.1% (inactive). In addition, in test [3], the viability decrease is 54.4% (active). Further, the tube area decrease in test [4] was -0.3% (inactive). In addition, the GLP1 secretion stimulation in test [5] was 32.3% (active). Also, the inhibition of viability in test [6] is 64% (active). Moreover, the viability decrease (inhibition) in test [7] is 144% (active); in test [8], 94.2% (active).
For the compound `O=C1CCC(C(=O)O)N1` (configuration not stated), the nuclear beta-catenin stimulation is -1.2% (inactive) in test [1] (at 10 µM) and 2.3% in test [1] (stimulation, at 2 µM). Moreover, the insulin secretion stimulation in test [2] was 2.6% (inactive). In test [3], the viability decrease was -7.5% (inactive). Moreover, the tube area decrease in test [4] is 6.4% (inactive). The GLP1 secretion stimulation in test [5] was -3.6% (inactive). The inhibition of viability in test [6] is 2.4% (inactive). The viability decrease (inhibition) in test [7] is -1.5% (inactive); in test [8], -4% (inactive).
Consider `Nc1ncnc(Nc2ccccc2)n1`, for which the nuclear beta-catenin stimulation was 0.5% (inactive) in test [1] (at 10 µM) and 0.6% in test [1] (stimulation, at 2 µM). For the same compound, the insulin secretion stimulation in test [2] was -1.2% (inactive). In addition, the viability decrease in test [3] was 3.65% (inactive). For the same compound, the tube area decrease in test [4] was -16% (inactive). Further, the GLP1 secretion stimulation in test [5] is -0.9% (inactive). Besides, the inhibition of viability in test [6] is 2.7% (inactive). The viability decrease (inhibition) in test [7] was 51.8% (active); in test [8], 19.1% (inactive).
As for `CON=C(C(=O)N[C@@H]1C(=O)N2C(C(=O)O)=C(C[N+]3(C)CCCC3)CS[C@H]12)c1csc(N)n1`, the nuclear beta-catenin stimulation in test [1] (at 10 µM) is -2.1% (inactive); in test [1] (stimulation, at 2 µM), 0.2%. Moreover, the insulin secretion stimulation in test [2] is 3.1% (inactive). The viability decrease in test [3] was 4.1% (inactive). The tube area decrease in test [4] was 2.5% (inactive). The GLP1 secretion stimulation in test [5] is -0.7% (inactive). In test [6], the inhibition of viability is -21.3% (inactive). In addition, the viability decrease (inhibition) in test [7] was -14.4% (inactive); in test [8], -9.8% (inactive).
Take `Nc1c(I)cc(I)c(C(=O)N(CCC(=O)O)c2ccccc2)c1I`: the nuclear beta-catenin stimulation was 1.2% (inactive) in test [1] (at 10 µM) and -0.2% in test [1] (stimulation, at 2 µM). In test [2], the insulin secretion stimulation is 1.9% (inactive). Moreover, the viability decrease in test [3] is -9.8% (inactive). Besides, the tube area decrease in test [4] is -5.2% (inactive). Also, in test [5], the GLP1 secretion stimulation is -5.3% (inactive). Further, the inhibition of viability in test [6] was -9.4% (inactive). For the same compound, the viability decrease (inhibition) in test [7] was 7.8% (active); in test [8] it was -9.8% (inactive).
As to `CC(C)(C)C(=O)NCCCC(=O)O`, the nuclear beta-catenin stimulation was -1.1% (inactive) in test [1] (at 10 µM) and 2.4% in test [1] (stimulation, at 2 µM). The insulin secretion stimulation in test [2] was 2.7% (inactive). Moreover, the viability decrease in test [3] was -7.9% (inactive). Further, in test [4], the tube area decrease is 2% (inactive). In addition, the GLP1 secretion stimulation in test [5] is -3.9% (inactive). Besides, the inhibition of viability in test [6] was -1.1% (inactive). The viability decrease (inhibition) in test [7] is -0.2% (inactive); in test [8], -16.7% (inactive).
With `CCN1CCN(C(=O)N[C@@H](C(=O)N[C@@H]2C(=O)N3[C@@H]2SC(C)(C)[C@H]3C(=O)O)c2ccccc2)C(=O)C1=O`, the nuclear beta-catenin stimulation in test [1] (at 10 µM) is 0.2% (inactive); in test [1] (stimulation, at 2 µM), 0.9%. Also, the insulin secretion stimulation in test [2] is -0.5% (inactive). In addition, the viability decrease in test [3] was -21.3% (inactive). The tube area decrease in test [4] is -12.7% (inactive). For the same compound, the GLP1 secretion stimulation in test [5] was -0.4% (inactive). In test [6], the inhibition of viability is 23.9% (inactive). In addition, the viability decrease (inhibition) is 8.3% (inactive) in test [7] and -5.2% (inactive) in test [8].
Consider `NCc1ccccc1Sc1ccccc1CO`, for which the nuclear beta-catenin stimulation is 0.6% (inactive) in test [1] (at 10 µM) and 1% in test [1] (stimulation, at 2 µM). The insulin secretion stimulation in test [2] is -0.8% (inactive). Besides, in test [3], the viability decrease is -138% (inactive). Further, the tube area decrease in test [4] was -11.8% (inactive). In test [5], the GLP1 secretion stimulation is 3.3% (inactive). In addition, the inhibition of viability in test [6] was 6.13% (inactive). Further, the viability decrease (inhibition) was 29.2% (inactive) in test [7] and -10.7% (inactive) in test [8].
`CC(=O)c1cc2ccccc2s1`: the nuclear beta-catenin stimulation in test [1] (at 10 µM) is 2.1% (inactive); in test [1] (stimulation, at 2 µM) it was 1.1%. Also, the insulin secretion stimulation in test [2] was -1.3% (inactive). In addition, in test [3], the viability decrease was 32.7% (inactive). Besides, the tube area decrease in test [4] is -3.8% (inactive). In test [5], the GLP1 secretion stimulation was 0.1% (inactive). In test [6], the inhibition of viability is 31.2% (inactive). Also, the viability decrease (inhibition) was 32.8% (inactive) in test [7] and 26.6% (inactive) in test [8].
Turning to `CC(C)CCCC(C)CCCC(C)CCCCC(C)CCCC(C)CCCC(C)C` (configuration not stated), the nuclear beta-catenin stimulation in test [1] (at 10 µM) is -1.2% (inactive); in test [1] (stimulation, at 2 µM) it was -0.8%. Also, the insulin secretion stimulation in test [2] is -1.6% (inactive). Moreover, in test [3], the viability decrease was -26.9% (inactive). Further, the tube area decrease in test [4] is 4.8% (inactive). Besides, in test [5], the GLP1 secretion stimulation was -2.5% (inactive). For the same compound, the inhibition of viability in test [6] is -10.1% (inactive). Also, the viability decrease (inhibition) in test [7] was 22.4% (inactive); in test [8], -26.5% (inactive).
Consider `CCCCCCCC/C=C/C(=O)O`, for which the nuclear beta-catenin stimulation is 1.3% (inactive) in test [1] (at 10 µM) and 0.6% in test [1] (stimulation, at 2 µM). For the same compound, in test [2], the insulin secretion stimulation was 1.9% (inactive). Further, the viability decrease in test [3] is -52.2% (inactive). Also, the tube area decrease in test [4] is -10.1% (inactive). Further, the GLP1 secretion stimulation in test [5] is -3.8% (inactive). Moreover, in test [6], the inhibition of viability was 5.93% (inactive). For the same compound, the results for the viability decrease (inhibition) in test [7] and in test [8] were 85.3% (active) and 45% (inactive), respectively.
On to `Cc1ccccc1C(=O)N1CC/C(=N\OS(=O)(=O)O)c2ccc(Cl)cc21`, for which the nuclear beta-catenin stimulation in test [1] (at 10 µM) was 0.7% (inactive); in test [1] (stimulation, at 2 µM), -1.3%. The insulin secretion stimulation in test [2] is 3.05% (inactive). Besides, in test [3], the viability decrease was 19.7% (inactive). In addition, the tube area decrease in test [4] was -2.3% (inactive). In addition, the GLP1 secretion stimulation in test [5] is 3.1% (inactive). Also, the inhibition of viability in test [6] is 1.4% (inactive). Further, the values for the viability decrease (inhibition) in test [7] and in test [8] were -15.6% (inactive) and -6.4% (inactive), respectively.
`NC(=O)C[C@H](N)C(=O)O`: the nuclear beta-catenin stimulation in test [1] (at 10 µM) was 3% (inactive); in test [1] (stimulation, at 2 µM), 1.1%. Besides, in test [2], the insulin secretion stimulation was -1.3% (inactive). The viability decrease in test [3] was -1% (inactive). Also, in test [4], the tube area decrease was -19.4% (inactive). The GLP1 secretion stimulation in test [5] was 2.4% (inactive). In addition, the inhibition of viability in test [6] is 0.3% (inactive). The viability decrease (inhibition) in test [7] was 0.2% (inactive); in test [8], 5.4% (inactive).
